Imprint erasure = induces erasure of genomic imprints in mouse ES cells; mouse ES Peg3-LacZ reporter, beta-gal luminescence, 40 h; Potency, µM (series often up to 60.7 µM), inactives show top-dose activity change, positive = activation, usual class: activators; hit rate 0.02% among 110,000; AID 1948
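Imprint erasure is scored as LacZ activity from the silenced maternal Peg3 allele in feeder-free female ES cells cultured 40 h with LIF. Luminescence is normalized to in-plate negative controls and fitted to the Hill equation.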
p53ts 32C tox = p53ts cell cytotoxicity, permissive temperature; H1299-p53A138V at 32C, ATP luminescence viability, 24 h; Potency, µM (doses to about 46.1 µM), without a hit: at the highest dose activity change, negative = cytotoxicity, hits mostly cytotoxic; hit rate 0.93% among 130,000; AID 924;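 further: 0% = DMSO and -100% = full killing by reference compound; nearly all actives have a fitted effect of over 55% in size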
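H1299-p53 A138V cells (temperature-sensitive p53) exposed 24 h to up to 46 uM compound at 32C, where p53 is wild-type in conformation. Viability read as ATP luminescence and normalised to DMSO and 100 uM tamoxifen. AC50 fitted with the Hill equation.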
IkB signaling = inhibitors of IkB signaling in ABC-DLBCL cells; hit rate 0.04% among 110,000; Potency, µM (doses to about 57.1 µM), for the others: at the highest dose IkBa stabilization activation; ABC-DLBCL IkBa-CBG/CBR dual luciferase ratio, 4 h; response scale: scaled: untreated 0%, proteasome inhibitor 100%; AID 445; active means well fitted curve in the direction sought with a large enough effect in the signal ratio, not every such curve was filed as active; inconclusive means small, poorly fitted or top-dose-only effect, or a change in a side signal; the % refers to the signal ratio;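 further: the direction sought is a rising ratio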
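In this assay, an IκBα–CBG68 fusion accumulates when IKK-driven degradation is blocked; native CBR normalizes for cell number. OCI-Ly3 cells were treated 4 h with compound and doxycycline, then green and red light read after Chroma-Glo addition.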
p53ts 39C tox = kills p53ts cells at the nonpermissive temperature | AID 902 | Potency, µM (top dose mostly 46.1 µM), for inactives: at the top dose activity change, negative = cell killing, actives largely listed as cytotoxic | H1299-p53A138V viability at 39C, ATP luminescence, 24 h | hit rate 1.5% among 130,000; further: on the % scale 0 is the no-effect control and ±100 the full control effect; nearly all actives have a fitted effect of over 55% in size
The depositor's hits bear a star; ? = inconclusive; / = not tested or not shown; [ ] = remark or other dose. This is a sample that favours compounds with a hit; in the whole collection about 1.8% have one here. Unless noted, the call rests on the fitted dose curve; in most records, active means well fitted curve in the direction sought with a large enough effect; inconclusive means small, poorly fitted or top-dose-only effect, or another doubt; inactive means no such curve, though single readings can be large; an effect the other way counts as inactive or inconclusive. Potency means the concentration at half of the fitted maximal effect.

SMILES | Imprint erasure | p53ts 32C tox | IkB signaling | p53ts 39C tox
COc1ccc(OC)c(C2C(C(C)=O)=C(O)C(=O)N2CCC(=O)O)c1 (configuration not stated) | 0.5% | -8.9% | 0.8% | 15.2%
COc1ccc2c(=O)c(-c3ccccc3)coc2c1 | -58.9% | ? | / | 5.01µM*
CCSc1ncc(Cl)c(C(=O)Nc2ccc(S(=O)(=O)N(C)c3ccccc3)cc2)n1 | -17.9%[10.9 µM] | 6.4% | -0.7% | -13.4%
O=S(=O)(Nc1cccc(-c2ccc(N3CCCCC3)nn2)c1)c1cccc(F)c1 | -15.6%[10.9 µM] | 10µM* | -2.2% | ?
O=S(=O)(NCC(Nc1ccc(Cl)cc1)c1ccccc1)c1ccccc1 (configuration not stated) | -1.1%[10.9 µM] | ? | ? | 22.4µM*
Cc1cccc(N2CCN(c3ncnc4onc(C)c34)CC2C)c1 (configuration not stated) | -11.7%[10.9 µM] | ? | ? | 20µM*
Cc1cc2nc(-c3cccnc3SCC(=O)NCc3ccco3)[nH]c2cc1C | -93.5% | 5.01µM* | ? | 5.01µM*
Cc1ccccc1CCNC(=O)c1ccc2c(c1)nc1n2CCCCC1 | -4.4%[10.9 µM] | 1.58µM* | ? | 1µM*
O=C(Cn1ncn2nc(-c3cccs3)cc2c1=O)NCc1ccc(Cl)cc1 | -10.5%[10.9 µM] | -1.0% | -2.0% | -5.9%
CC1=NN(c2ccccc2)C(=O)/C1=C\c1cc(C)n(-c2ccccc2)c1C | / | / | / | 20.3%
Cc1ccc(C)c(NC(=O)C2CCC(C)(C(=O)O)C2(C)C)c1 (configuration not stated) | 0.4% | -2.1% | 0.7% | 5.5%
CCOC(=O)c1sc(NC(=O)C2CC2)cc1C | -58.8% | 12.6µM* | -2.3% | 12.6µM*
Cc1ccc(SCc2cn3c(C)csc3n2)cc1 | -75.8% | ? | ? | 12.6µM*
O=C(Nc1nc(-c2ccccn2)cs1)c1ccc(Cl)s1 | -13.4% | 16.1% | 1µM* | 4.1%
O=C(Nc1ccc2c(c1)nc1n2CCSC1)c1ccco1 | -45.7% | 2µM* | ? | 3.16µM*
CCOc1ccc(C2=C(C(=O)CC)Sc3nncn3N2C(=O)CC)cc1 | 26.2%[10.9 µM] | 11.2µM* | ? | ?
Nn1c(COc2ccccc2)nnc1SCc1cc(=O)[nH]c2ccccc12 | 6.2% | 6.3% | 0.5% | 8.1%
CCc1ccc(NC(=O)c2cc(S(=O)(=O)NC3CCCC3)ccc2F)cc1 | -8.0%[10.9 µM] | 1.6% | 4.2% | ?
Cc1ccc(O)c(N=Nc2ccccc2)n1 | -92.1% | 20µM* | 1.0% | 12.6µM*
CC(C)COC(=O)Nc1ccccc1C(=O)N1CCOCC1 | ? | 9.3% | -3.6% | 7.8%
CC(O)/C=C/c1ccc2ccccc2n1 (configuration not stated) | -52.6% | 25.1µM* | 3.1% | ?
Cc1ccc(S(=O)(=O)N(C)c2ccc(NS(C)(=O)=O)cc2)cc1 | -12.1% | -5.7% | -1.1% | 4.3%
COc1cc2cc(C(c3nnnn3C3CCCCC3)N(C)C3CCCCC3)c(=O)[nH]c2cc1OC (configuration not stated) | -13.1% | 22.7% | ? | 25.8%
COc1cccc(NC(CNS(=O)(=O)c2ccc(C)cc2)c2ccccc2)c1 (configuration not stated) | -6.4%[10.9 µM] | 10.6% | ? | ?
CCc1ccc2nc(N3CCC(C(=O)NCCC(C)C)CC3)sc2c1 | -12.8%[10.9 µM] | ? | ? | 15.8µM*
SMILES | Imprint erasure | p53ts 32C tox | IkB signaling | p53ts 39C tox
COc1ccc(CCNC(=O)c2cc(-c3ccc(C)cc3)nc3n[nH]c(-c4ccccc4)c23)cc1OC | -15.4%[10.9 µM] | -10.7% | 0.9% | -20.7%
Cc1ccc(S(=O)(=O)NCc2cn3c(C)csc3n2)cc1 | -9.6% | -3.4% | -0.3% | 11.3%
O=C(N/N=C/c1ccccc1O)c1cc(-c2ccccc2)n[nH]1 | / | -28.2% | / | 15.8µM*
CCOc1ccc(C(=O)Nc2ccc3oc(-c4ccc(Br)cc4)nc3c2)cc1 | -6.4%[10.9 µM] | 2.2% | -1.4% | 29.5%
CCCN(CCC)CCCNC(=O)C1CCN(c2nc3ccc(CC)cc3s2)CC1 | 15.3%[10.9 µM] | 12.6µM* | ? | ?
O=C(Nc1ccc(N2CCOCC2)cc1)c1cnsn1 | -80.0% | 3.98µM* | ? | 5.01µM*
O=C(Nc1ccc(N2CCN(C(=O)c3ccco3)CC2)cc1)c1ccc(F)cc1 | / | -10.5% | -0.2% | 0.4%
CN(C)c1nc(N)c(C(=O)Nc2cccnc2)nc1Cl | -41.2% | 12.6µM* | / | 5.01µM*
O=C(Nc1ccc2c(c1)nc1n2CCN(C2CCCCC2)C1)c1ccco1 | -9.4% | -0.2% | 0.3% | 2.4%
COc1ccc2oc(-c3ccccc3)c(OC)c(=O)c2c1 | -10.0% | 1.9% | -3.5%[11.4 µM] | -14.5%
CN(C)CCCNc1cc(N2CCN(C3CCCCC3)CC2)c2noc3c2c1C(=O)c1ccccc1-3 | -12.5%[10.9 µM] | -12.0% | -0.5% | 20µM*
Cc1nn2c3c(cnc2c1-c1ccccc1)C(=O)CC(c1ccco1)C3 (configuration not stated) | -6.6% | 5.5% | -2.8% | 15.6%
Cc1cc(C)nc(Nc2ccc(N3CCOCC3)cc2)n1 | -15.1% | 12.6µM* | -3.3% | ?
CCN1CCN(c2cc(C)c3cc(NC(=O)/C=C/c4cccc(OC)c4OC)ccc3n2)CC1 | -1.7%[10.9 µM] | ? | 11.0% | ?
CCCN(CCC)C(=O)c1cc2c(=O)n3cccc(C)c3nc2s1 | 12.4%[10.9 µM] | -6.5% | 1.1% | -13.5%
CC(C)[C@@H](CC(=O)N[C@@H]1CCNC[C@H]1C(=O)N[C@H](CC(=O)N[C@@H](CCC(=O)O)CC(=O)O)Cc1ccccc1)NC(=O)C[C@H](Cc1c[nH]c2ccccc12)NC(=O)[C@@H]1CCCC[C@H]1N | / | / | -0.1% | /
COc1ccc(S(=O)(=O)Nc2cccc(-c3ccc(N4CCCCC4)nn3)c2)cc1F | -12.3%[10.9 µM] | 12.6µM* | -0.5% | 12.6µM*
Fc1ccc(F)c(Nc2c3c(nc4ccc(Cl)cc24)CCC3)c1 | -7.3%[10.9 µM] | -13.5% | ? | -7.1%
CC(=O)N1CCc2cc(NC(=O)c3ccc(C)cc3)ccc21 | -9.2% | 6.31µM* | -2.3% | 10µM*
Cc1ccc(-c2nnc(Nc3ccccc3)o2)cc1 | -91.5% | 3.16µM* | ? | 3.16µM*
CCOC(=O)c1sc(NC(=O)c2ccc(Cl)s2)cc1C | -26.5% | ? | 1.6% | -23.3%
CCOc1ccc(-c2cc(C(=O)NCCc3ccccc3)c3c(-c4ccc(C)cc4)[nH]nc3n2)cc1 | -9.6%[10.9 µM] | -12.5% | -1.3% | 15.8µM*
Oc1ccccc1-c1nc(/C=C/c2ccccc2Cl)no1 | -55.2%[10.9 µM] | 7.94µM* | ? | 7.94µM*
CCN(c1ncnc2c1cnn2-c1cccc(Cl)c1)C1CCCCC1 | -14.3%[10.9 µM] | ? | -1.4% | ?
CCCCCCCCCCCCC[N+](C)(C)Cc1ccccc1 | -39.6% | 15.8µM* | / | 12.6µM*
Cn1c(=O)[nH]c(=O)c2c1ncn2CCN1CCCCC1 | 15.4% | 2.1% | 1.0% | -2.0%
Cc1cc(C)c(CSc2nnc(C)n3c2cc2occc23)c(C)c1 | -10.7%[10.9 µM] | -19.8% | -1.2% | 20µM*
c1ccc(CN2CCN(c3nc4ccccc4n4cnnc34)CC2)cc1 | -17.1% | -12.7% | -3.1% | -0.9%
